Experimental findings from PubChem BioAssay (Tox21) are described below.

Records with an inconclusive call do not appear. A call without a number means that no potency is given here. Calls of active or inactive are those of the source. The call rests on the fitted dose curve; in most records, active means well fitted cell-killing curve with a large enough effect in the repeat runs; inconclusive means weak or mixed curves, or effect the other way; inactive means flat fitted curve, though single readings scatter.

A short description of the assay: qHTS assay to identify small molecule antagonists of the constitutive androstane receptor (CAR) signaling pathway - cell viability counter screen (AID 1224837). Further: nearly all actives have a fitted effect of over 45% in size. To be noted: HepG2-CYP2B6-hCAR viability, CellTiter-Fluor, 23 h, co-treated with 50 nM CITCO; series mostly up to 92.4 µM. From the text:
National Center for Advancing Translational Sciences [NCATS]
NIH Chemical Genomics Center [NCGC]
U.S. Environmental Protection Agency [EPA]
National Institutes of Environmental Health Sciences [NIEHS]
National Toxicology Program [NTP]
U.S. Food and Drug Administration [FDA]
The constitutive androstane receptor (CAR) is a nuclear receptor which regulates multiple drug metabolizing enzymes (DMEs) and transporters. Activating CAR will generally increase the transcription and subsequent translation of CYP2B6 and CYP3A4. These two DMEs represent about 50% of the drug metabolizing potential in the body. When CAR is deactivated, the metabolizing potential in the body will decrease, subsequently increasing the toxicity in the body or lowering the therapeutic potential of a pro-drug. Recently, there have also been studies performed indicating CARs role in energy metabolism and cancer therapy. Therefore, inhibiting CARs activity could have a potential effect on diabetes and cancer. Identifying environmental toxins and compounds which modulate CAR, through the use of the Tox21 10K compound collection, will be an important step in determining the toxicity and potential therapeutic effects these factors will have on the human body. To differentiate true CAR antagonists from cytotoxic substances, the assay is multiplexed with a cell viability assay.
Tox21 Assay Protocol Summary:
A double-stable (hCAR and CYP2B6-2.2kb) transfected cell line, derived from human hepatoma (HepG2) cells, was utilized for the duration of the quantitative high-throughput screens. The HepG2-CYP2B6-hCAR cells were dispensed at 2500 cells/4 uL/well in 1536-well white solid bottom plates using a Multidrop Combi. After the assay plates were incubated at 37 C/5% CO2 for 4 hrs, 23 nL of compounds at 15 concentrations (from 5-48 columns) or positive control (from 1 to 4 columns) were transferred to the assay plates using a Pintool station. One uL of CITCO (final concentration = 50 nM) was added, using a Flying Reagent Dispenser, inside each well. After a 23 hr incubation period at 37 C/5% CO2, 1 uL of CellTiter-Fluor reagent was added into each well of the assay plates using a Flying Reagent Dispenser. The fluorescence intensity in the plates was then measured using a ViewLux plate reader.
`O=C(O)c1cc(O)c(O)c(O)c1`: the Potency result was “inactive”.
With `O=P(OC(CCl)CCl)(OC(CCl)CCl)OC(CCl)CCl` the entry was “inactive”; with `Cc1ccc2oc(=O)ccc2c1`, “inactive”.
Next, `CCN(CC)c1ccc(C(=O)c2ccccc2C(=O)O)c(O)c1`: “inactive”.
Next, `C#C[C@]1(O)CC[C@H]2[C@@H]3CCC4=CC(=O)CC[C@@H]4[C@H]3CC[C@@]21C`: “inactive”.
As for `C#CCN(C)Cc1ccccc1`, the Potency result is “inactive”.
Regarding `Cc1ccc(N(C)C)cc1`, the Potency result was “inactive”.
Take `C/C=C1/CC2C=CC1C2` (stereo not given): the Potency entry was “inactive”.
With `OCC(CO)(CBr)CBr` the entry was “inactive”; with `CCC(O)OCCCOC` (stereo not given), “inactive”.
Turning to `OCc1cccnc1`, the Potency result was “inactive”.
For `CC(=O)OCC(=O)[C@@]12N=C(C)O[C@@H]1C[C@H]1[C@@H]3CCC4=CC(=O)C=C[C@]4(C)[C@H]3[C@@H](O)C[C@@]12C`, the Potency entry was “inactive”.
Turning to `C[C@H]1C[C@H]2[C@@H]3CCC4=CC(=O)C=C[C@]4(C)[C@@]3(F)[C@@H](O)C[C@]2(C)[C@@]1(O)C(=O)CO`, the Potency result is “inactive”.
With `OCCOCCN1CCN(C2=Nc3ccccc3Sc3ccccc32)CC1` the entry was “inactive”.
Regarding `CC1CCC2CC1C2(C)C` (stereo not given), the Potency entry was “inactive”.
With `Cc1occc(=O)c1O` the entry was “inactive”; with `CCC(O)OC(O)CC` (stereo not given), “inactive”.
`ON=C1CCCCC1`: the Potency result is “inactive”.
With `CCCCC(CC)COC(=O)C(C#N)=C(c1ccccc1)c1ccccc1` (stereo not given) the entry was “inactive”.
Next, `CC(C)(N)CO`: “inactive”; `CCCC(C)=O`: “inactive”.
Take `O=C(O)CC(C(=O)O)C(CC(=O)O)C(=O)O` (stereo not given): the Potency entry is “inactive”.
Take `O=C(O)[C@H](O)[C@@H](O)[C@H](O)[C@H](O)CO`: the Potency entry is “inactive”.
With `CC(C)CC(=O)CC(C)C` the entry was “inactive”.
With `CC(c1cc2ccccc2s1)N(O)C(N)=O` (stereo not given) the entry was “inactive”.
For `Cc1cccc(O)c1`, the Potency result was “inactive”.
Consider `CCCCCCCCCC`, for which the Potency entry is “inactive”.
Next, `CCCCCC(N)=O`: “inactive”; `C[C@H]1C[C@@H]2[C@H]([C@@H](O)C[C@@]3(C)[C@H]2CC[C@]3(O)C(=O)CO)[C@@]2(C)C=CC(=O)C=C12`: “inactive”.
On to `C=C(C)C(=O)OCCOCCOCCOC(=O)C(=C)C`, for which the Potency result was “inactive”.
With `O=C(O)c1ccccc1C(c1ccc(O)cc1)c1ccc(O)cc1` the entry was “inactive”; with `COS(C)(=O)=O`, “inactive”.
Take `O=C(O)CCCCCCCCCCC(=O)O`: the Potency result is “inactive”.
With `CCCCCCCCC/C=C/CC1CC(=O)OC1=O` (stereo not given), the Potency result was “inactive”.
With `CC(=O)CC(=O)Nc1ccccc1` the entry was “inactive”.
Next, `CCCCOC(=O)COc1ccc(Cl)cc1Cl`: “inactive”; `Cc1cnc(C(=O)NCCc2ccc(S(=O)(=O)NC(=O)NC3CCCCC3)cc2)cn1`: “inactive”.
With `NNc1nncc2ccccc12` the entry was “inactive”.
`CN(C)CCOCCN(C)C`: the Potency result was “inactive”.
As for `CC(=O)CC(=O)Nc1ccccc1C`, the Potency entry is “inactive”.
